Test results from PubChem BioAssay AID492952 (Southern Research Specialized Biocontainment Screening …, 2010).
The campaign covered roughly 2,300 compounds. About 1,500 (65%) were called active. The rule behind the calls is not given here. So high a share suggests a set chosen from earlier hits. The list shows a part of the results. Results with a measured potency or affinity are listed apart.

Test: replicating M. tuberculosis growth inhibition, dose response, non-replicating M. tuberculosis project, H37Rv (AID 492952);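 note: Mycobacterium tuberculosis grown in culture; growth inhibition read after a week of incubation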
Settings: series mostly up to 50 µM

Question: For `O=C1CC(N2CCN(Cc3ccccc3)CC2)C(=O)N1CCc1ccccc1` (stereo not given), which outcome is on record?
Answer: The outcome was “inactive”.

Question: Which outcome does the source give for `CCCCNC(=O)N1CCc2ccccc2C1` here?
Answer: Its outcome is “inactive”.

Question: For `O=C(NCc1ccccc1CN1CCCC1)c1cc2ccccc2o1`, which outcome is on record?
Answer: Its outcome is “inactive”.

Question: With `CCN1CCN(C(=O)CN(Cc2ccccc2)S(C)(=O)=O)CC1` as the compound, how does the outcome read?
Answer: The outcome was “inactive”.

Question: Which outcome does the source give for `O=C(CCS(=O)(=O)Cc1ccccc1)Nc1ncc([N+](=O)[O-])s1` here?
Answer: The outcome was “inactive”.

Question: For `O=C(N/N=C/c1c(O)ccc2ccccc12)c1ccc(Br)o1`, which outcome is on record?
Answer: The outcome was “inactive”.

Question: With `CCCCN(C)C(=O)c1cc2cc3ccc(OC)cc3nc2s1` as the compound, how does the outcome read?
Answer: Its outcome is “inactive”.

Question: For `CCCOC(=O)c1ccc(OC(=O)c2ccco2)cc1`, which outcome is on record?
Answer: The outcome was “inactive”.

Question: Which outcome does the source give for `O=C(NCC1CCCCC1)c1ccco1` here?
Answer: Its outcome is “inactive”.

Question: For `O=C(CNC(=O)c1ccccc1F)OCc1csc(-c2ccccc2)n1`, which outcome is on record?
Answer: Its outcome is “inactive”.

Question: For `C/C(=N/NC(=O)c1cccc(C)c1)c1c(O)cc(C)oc1=O`, which outcome is on record?
Answer: Its outcome is “inactive”.

Question: For `COc1cccc(NC(=O)c2ccc(-c3ccc([N+](=O)[O-])cc3)o2)c1`, which outcome is on record?
Answer: The outcome was “inactive”.

Question: Which outcome does the source give for `O=C(Nc1ncc([N+](=O)[O-])s1)c1cccs1` here?
Answer: The outcome was “inactive”.

Question: Which outcome does the source give for `O=C1/C(=C\c2ccco2)SC(=S)N1c1ccc(O)cc1` here?
Answer: The outcome was “inactive”.

Question: With `O=C(NNC1=C(C(=O)C(F)(F)F)CCC1)c1ccccc1Cl` as the compound, how does the outcome read?
Answer: The outcome was “inactive”.

Question: With `Cc1c(Cl)cccc1NC(=O)C1COc2ccccc2O1` (stereo not given) as the compound, how does the outcome read?
Answer: The outcome was “inactive”.

Question: For `Cc1ccccc1C(=O)NNc1ccc([N+](=O)[O-])cc1`, which outcome is on record?
Answer: Its outcome is “inactive”.

Question: With `O=C(COc1ccc2ccccc2c1)N1CCCC1` as the compound, how does the outcome read?
Answer: The outcome was “inactive”.

Question: With `O=C(c1cccc2cccc(O)c12)N1CCCCC1` as the compound, how does the outcome read?
Answer: Its outcome is “inactive”.

Question: For `Cc1ccc(C(=O)N/N=C/c2cccc3ccccc23)cn1`, which outcome is on record?
Answer: Its outcome is “inactive”.

Question: With `CCN(CC)CCSc1nnc2c3cc(C)ccc3n(Cc3ccccc3)c2n1` as the compound, how does the outcome read?
Answer: The outcome was “inactive”.

Question: With `Cc1ccc(NC(=O)C2CC2c2ccccc2)cc1` (stereo not given) as the compound, how does the outcome read?
Answer: The outcome was “inactive”.

Question: For `O=C(CCSc1nnc(-c2ccncc2)o1)Nc1cccc(Cl)c1`, which outcome is on record?
Answer: Its outcome is “inactive”.

Question: Which outcome does the source give for `N#Cc1ccc(CSc2nnc(-c3cccnc3)o2)cc1` here?
Answer: Its outcome is “inactive”.

Question: Which outcome does the source give for `Cc1nnc(SCCC(=O)Nc2ccc(Cl)cc2)o1` here?
Answer: The outcome was “inactive”.

Question: Which outcome does the source give for `CCOC(=O)CN1NC2(CCC(C)CC2)NC1=S` (stereo not given) here?
Answer: The outcome was “inactive”.

Question: With `O=[N+]([O-])c1ccc2nc(SCc3cn4cc(Cl)ccc4n3)[nH]c2c1` as the compound, how does the outcome read?
Answer: Its outcome is “inactive”.

Question: For `Cc1nc2ccc(Cl)cc2nc(C)/c1=N\O`, which outcome is on record?
Answer: The outcome was “inactive”.

Question: For `O=c1c2cc(Cl)ccc2nc(-c2ccccc2Cl)n1O`, which outcome is on record?
Answer: The outcome was “inactive”.

Question: Which outcome does the source give for `O=c1c2c([N+](=O)[O-])cc([N+](=O)[O-])cc2sn1-c1ccc(Br)cc1` here?
Answer: The outcome was “inactive”.

Question: Which outcome does the source give for `O=C(NNc1nc2ccccc2s1)c1ccc(F)cc1` here?
Answer: The outcome was “inactive”.

Question: For `CC(C)CCC1=NN(C(=O)c2ccco2)C(O)(C(F)(F)F)C1` (stereo not given), which outcome is on record?
Answer: The outcome was “inactive”.

Question: For `CCOC(=O)C1(CC2CCCCO2)CCN(Cc2nccn2-c2ccc(OC)cc2)CC1` (stereo not given), which outcome is on record?
Answer: Its outcome is “inactive”.

Question: For `CCCCNS(=O)(=O)c1ccc(OCC(=O)OC)cc1`, which outcome is on record?
Answer: The outcome was “inactive”.

Question: With `NNC(=O)COc1cccc(Oc2ccccc2)c1` as the compound, how does the outcome read?
Answer: The outcome was “inactive”.

Question: Which outcome does the source give for `COC(=O)c1ccc(OCC(=O)c2cccc(OC)c2)cc1` here?
Answer: Its outcome is “inactive”.

Question: For `C=CCOC(=O)c1ccc(-n2cnc(C)n2)nc1`, which outcome is on record?
Answer: Its outcome is “inactive”.

Question: With `CCn1cc(/C=N\NC(=O)c2ccc(F)cc2)cn1` as the compound, how does the outcome read?
Answer: The outcome was “inactive”.

Question: For `O=C(c1cc(F)ccc1F)C1CCCN(Cc2ccc3nonc3c2)C1` (stereo not given), which outcome is on record?
Answer: Its outcome is “inactive”.

Question: For `Cc1ccc(NC(=S)C2=C(O)c3sccc3N(C)S2(=O)=O)cc1`, which outcome is on record?
Answer: The outcome was “inactive”.

Question: For `COc1ccc(CC(=O)Nc2nccs2)cc1OC`, which outcome is on record?
Answer: The outcome was “inactive”.

Question: Which outcome does the source give for `N#Cc1ccsc1NC(=O)c1ccc(Cl)c([N+](=O)[O-])c1` here?
Answer: Its outcome is “inactive”.

Question: For `O=C(Nc1sc2c(c1C(=O)O)CCCCC2)c1ccccc1F`, which outcome is on record?
Answer: The outcome was “inactive”.

Question: Which outcome does the source give for `O=C1NC(=O)N(Cc2ccco2)C(=O)/C1=C\c1cccn1CCOc1ccc(Cl)cc1` here?
Answer: The outcome was “inactive”.

Question: With `Cc1cc(Br)ccc1OCCCCN1CCC(C)CC1` as the compound, how does the outcome read?
Answer: Its outcome is “inactive”.

Question: With `CCCCCOc1ccc(CSC2=NCCN2)cc1[N+](=O)[O-]` as the compound, how does the outcome read?
Answer: The outcome was “inactive”.

Question: Which outcome does the source give for `C=CCN(CC=C)CC(=O)Nc1ccc(S(N)(=O)=O)cc1` here?
Answer: Its outcome is “inactive”.

Question: For `NC(=O)CN1CCN(C2CC(=O)N(CCc3ccccc3)C2=O)CC1` (stereo not given), which outcome is on record?
Answer: Its outcome is “inactive”.

Question: For `COC(=O)c1cccc(COC(=O)c2cc3ccccc3oc2=O)c1`, which outcome is on record?
Answer: The outcome was “inactive”.

Question: For `O=C(COC(=O)C1CC2C=CC1C2)Nc1ccccc1` (stereo not given), which outcome is on record?
Answer: Its outcome is “inactive”.

Question: Which outcome does the source give for `O=c1oc2ccccc2c2c1nnn2CCO` here?
Answer: The outcome was “inactive”.

Question: Which outcome does the source give for `CCC(C)n1c(=S)[nH]c2ccccc2c1=O` (stereo not given) here?
Answer: The outcome was “inactive”.

Question: With `CCOC(=O)c1sc(NC(=O)CCN2CC(C)OC(C)C2)c(C(=O)OCC)c1C` (stereo not given) as the compound, how does the outcome read?
Answer: The outcome was “inactive”.

Question: Which outcome does the source give for `OCC1(CCOc2ccccc2)CCN(Cc2cc(Cl)ccc2O)CC1` here?
Answer: Its outcome is “inactive”.

Question: With `O=[N+]([O-])c1ccc(-c2nc3ccc([N+](=O)[O-])cc3[nH]2)cc1` as the compound, how does the outcome read?
Answer: The outcome was “inactive”.

Question: Which outcome does the source give for `O=[N+]([O-])c1ccc2nc(SCc3cn4ccccc4n3)[nH]c2c1` here?
Answer: The outcome was “inactive”.

Question: With `c1ccc(OCc2nn3c(-c4ccccn4)nnc3s2)cc1` as the compound, how does the outcome read?
Answer: Its outcome is “inactive”.

Question: With `C/C(=N/NC(=O)c1cc2ccccc2cc1O)C1C(=O)c2ccccc2C1=O` as the compound, how does the outcome read?
Answer: The outcome was “inactive”.

Question: With `O=C(NCC1CCCCC1)c1ccc([N+](=O)[O-])cc1` as the compound, how does the outcome read?
Answer: Its outcome is “inactive”.

Question: For `O=C(CCSc1ccc(Cl)cc1)NC1CCCC1`, which outcome is on record?
Answer: Its outcome is “inactive”.
